These entries were drawn from the full list.
aSyn UTR act: Activators via SNCA 5'UTR binding, MLPCN; activity score, % (tested at 7.5 µM), hits read low; AID 1814, 2009; alpha-synuclein 5'UTR reporter, activators screen; actives 7.1% (n = 300,000); in the data active = activity score below about -60%
Active calls of the source: *.

SMILES | aSyn UTR act
CCN(CC)C(=N)/C(C#N)=N/Nc1ccccc1 | -80.9*
COC(=O)c1sc(NC(=O)c2ccoc2C)nc1C | -136.1*
Nc1cc2ccncc2c2ccccc12 | -71.0*
COc1ccc(/C(C)=N/N2C(=O)c3ccccc3NC2c2ccc(O)c(OC)c2)cc1 (stereo not drawn) | -65.7*
Nc1ccc(-c2nc3ccc(C(=O)O)cc3s2)cc1 | 95.4
O=C(Nc1nnc(-c2ccccc2)s1)c1ccc(F)cc1 | -89.4*
O=C(COc1ccc(Cl)cc1Br)Nc1ccncc1 | -146.5*
COc1c(OC(C)=O)ccc(/C=C/c2ccc3ccccc3n2)c1[N+](=O)[O-] | -208.7*
CC(C)c1ccc(NCCC(=O)c2cccs2)cc1 | -216.7*
O=C(Oc1c(CN2CCOCC2)cc(Cl)c2cccnc12)c1ccc(F)cc1 | 65.4
C/C=C/c1ccc(OCC(=O)Nc2ccncc2)c(OC)c1 | -72.0*
Cc1ccc(Cl)c(NC(=O)CCl)c1Cl | -86.9*
Cc1ccc(C(=O)NC(=S)NCC2CCCO2)cc1 (stereo not drawn) | -147.0*
CCOC(=O)c1ccc(CNCc2ccccc2)cc1 | -65.9*
O=C(NNc1nc(-c2ccc(Br)cc2)cs1)c1ccco1 | -105.1*
CN(C)/N=C/C=C1\CCC/C(=C\c2ccc(F)c(F)c2)C1=O | -421.6*
Cc1cc(C(=O)Nc2cnc3ccccc3c2)ccc1[N+](=O)[O-] | -131.8*
Fc1cccc2sc(Nc3nc4c(F)cccc4s3)nc12 | -210.1*
CC(C)(C)c1ccc(OCC(=O)N/N=C/c2cc(Br)ccc2OC(=O)c2ccco2)cc1 | 82.9
O=C(O)c1ccc2nc(-c3ccccc3)c(-c3ccccc3)nc2c1 | -93.3*
CCOC(=O)c1c(C)c(C(=O)NCCc2ccccc2)c(C)n1C | -80.4*
CCc1c(C(=O)Nc2ccc(OC)cc2)[nH]c(C)c1C(C)=O | -93.1*
CCCCNC(=O)CSc1nc2ccc(N3CCOCC3)cc2c(=O)n1CCc1ccccc1 | -91.5*
CSc1ccccc1OCc1cc(C(=O)N(C)Cc2cnccn2)no1 | -96.9*
COC(=O)c1ccc2[nH]c(C(C)(C)O)c(C)c2c1 | -93.7*
SMILES | aSyn UTR act
COCCCNC(=O)c1ccc2nc(Cc3ccc(OC)cc3)oc2c1 | -94.5*
c1ccn(-c2ccc(N3CCOCC3)cc2)c1 | -124.8*
Cc1c(OCc2ccc([N+](=O)[O-])cc2)ccc2c3c(c(=O)oc12)CCC3 | -114.2*
Nc1[nH]c(N=NC(=O)c2ccccc2O)c2ccccc12 | -150.3*
COc1ccc(/C=N/Nc2nc(Nc3ccccc3)nc(N3CCCCC3)n2)cc1OC | -110.6*
O=C(O)c1cc(N/N=C/c2cccc3ccccc23)ccc1Cl | -131.3*
Cc1nc(N)sc1C(=O)N/N=C/c1ccccc1[N+](=O)[O-] | -133.0*
CC(C)CC(=O)Nc1ccc(-c2cn3cccnc3n2)cc1 | -79.9*
OCc1nc2ccccc2n1CCCOc1ccc(Br)cc1 | -104.3*
CCOc1cc(CNc2ccccc2)cc(Br)c1OCC(=O)NC(C)(C)C | 48.8
CCCNC(=O)c1noc2c1CCc1ccccc1-2 | -118.7*
CC(C)n1cnc2cc(NCc3ccco3)ccc21 | -109.0*
CCOc1cccc(/C=N/Nc2ccc(S(=O)(=O)N(CC)CC)cn2)c1O | 88.2
O=C(Nc1nc(-c2ccccc2)cs1)c1ccco1 | -98.2*
CCCc1nc2oc3ccccc3c(=O)c2c(=O)n1-c1ccccc1 | -153.3*
COc1ccc(/C=N/Nc2cc(C)nc3c(C)cccc23)cc1 | -81.2*
CC(=O)N(C1=C(Cl)C(=O)c2ccccc2C1=O)C1CCCCC1 | 58.3
CC(=O)Nc1ccccc1C(=O)C(=O)Nc1cccc(F)c1 | -148.8*
O=C(CNc1cccc(F)c1)N1CCc2ccccc2C1 | -195.3*
O=C(Nc1ccc2c3c(cccc13)CC2)c1ccco1 | -64.7*
COc1ccccc1C(=O)N/N=C/c1ccc(Cl)s1 | -179.0*
O=[N+]([O-])c1ccc(O)c(-c2cc(C(F)(F)F)nc(-c3ccccc3)n2)c1 | 90.1
COc1ccc(C2CC2/C(=N/OC(=O)c2cccs2)c2ccccc2)cc1 (stereo not drawn) | -152.6*
O=C(CCc1nnc(-c2ccsc2)o1)N1CCc2c(Cl)cccc2C1 | -65.3*
NC(=O)c1ccc(-c2ncc(-c3ccccc3)o2)cc1 | -68.3*
SMILES | aSyn UTR act
CCCC(=O)Nc1ccc(NC(=O)c2cccs2)cn1 | -104.7*
Nc1cccc2c1C(=O)N(C(=O)/C=C/c1cccc(Br)c1)C2=O | -160.3*
CCS(=O)(=O)c1ccc2oc(Nc3ccccc3Br)nc2c1 | -108.4*
C/C(=N\OC(=O)c1ccccc1)c1cc(-c2ccc(Cl)cc2)no1 | -151.7*
COc1ccc(C(=O)CN2C(=O)NC3(CCCCCC3)C2=O)cc1 | -90.3*
Cc1ccc(N=C/C(C(=O)C(F)(F)F)=C(\O)c2cccs2)cc1 | -89.2*
O=C(NC(=S)NCCC1=CCCCC1)c1ccc(Br)o1 | -114.6*
CC(=O)Nc1cccc(C(=O)N/N=C/c2ccccc2F)c1 | -109.0*
O=C1c2cccc3cc([N+](=O)[O-])cc(c23)C(=O)N1CCN1CCCC1 | 97.8
CC(=O)Nc1cccc(N/C=C(\C=O)c2nc3ccccc3o2)c1 | -102.4*
Cc1ccccc1NC(=O)C(=O)c1cn(C)c2ccccc12 | -132.7*
COc1ccc2c(c1OC)C(=O)N1c3ccccc3C(=O)N(c3ccccc3F)C21 (stereo not drawn) | 60.6
C[n+]1c(/C=C/c2ccc(O)cc2)ccc2ccccc21 | -171.8*
O=C(NC1CCCC1)c1cc(-c2ccc(F)cc2)on1 | -322.3*
COc1ccc2c(c1)C1=NN(/C(C)=C/C(C)=O)C(c3cccc(F)c3)C1CC2 (stereo not drawn) | -63.8*
Cc1[nH]c2ccccc2c1N=Nc1ccccc1F | -122.1*
COc1ccccc1Nc1nc(N)nc(-c2cc3ccccc3o2)n1 | -62.1*
CN(C)c1nc(-c2ccc([N+](=O)[O-])cc2)cs1 | -123.2*
O=C(Nc1nnc(-c2ccccc2F)s1)c1cccnc1 | -115.7*
COCn1c(-c2ccc(OC)cc2)nc2ccccc21 | -191.9*
Cc1ccc(C(=O)Nc2scc(-c3ccccc3)c2C(=O)O)cc1 | -91.8*
O=C(NCc1nnnn1-c1ccc(F)cc1)c1ccc([N+](=O)[O-])o1 | -135.6*
C=CCNC(=O)C1CC(=O)N(c2ccc(OCC(=O)Nc3ccccc3)cc2)C1 (stereo not drawn) | -94.4*
CC(=O)NCCN=C(C)c1sc2ccccc2c1O | -70.9*
COc1ccccc1C(=O)Nc1ccc(Br)cc1C | -96.2*
SMILES | aSyn UTR act
O=[N+]([O-])c1ccc(Cl)c(/C=N/NC(=S)Nc2ccccc2)c1 | -79.3*
COc1cc2c(cc1NC(=O)c1ccco1)CCCC2 | -278.5*
O=C(CSc1cccc[n+]1[O-])c1cc(Cl)ccc1Cl | -87.4*
O=[N+]([O-])c1cc2c(cc1/C=N/Nc1nc(Nc3ccccc3)nc(N3CCCCC3)n1)OCO2 | -63.4*
COCCNc1nc(N)c([N+](=O)[O-])c(NC2CCCCC2)n1 | 67.7
Brc1ccc(-c2csc(NC3=NCCCCC3)n2)cc1 | -137.6*
CN(C)c1ccc(N/C=C/C(=O)c2ccc(F)cc2)cc1 | -120.0*
COc1ccc(/C=C2\COc3ccccc3C2=O)c(OC)c1 | -139.8*
Nc1c(-c2cccc(Cl)c2)cnc2c(-c3ccccc3)cnn12 | -243.3*
COc1cc(/C=C2\SC(N)=NC2=O)cc(OC)c1 | -63.9*
C/C(N)=C(/C#N)C(=O)CSc1nc2ccccc2[nH]1 | -114.8*
CCOC(=O)Nc1ccc(NC(=O)c2ccccc2F)cc1 | -149.1*
NC(=O)c1ccccc1NC(=O)/C=C/c1cccc(Cl)c1 | -132.5*
CCOC(=O)/C(N=Nc1ccc2c(c1)OCO2)=C(\C)O | -123.3*
Cc1cccc(-n2ncc3c(NCc4cccs4)ncnc32)c1 | -112.0*
Cc1cccc(NC(=O)C2COc3ccccc3O2)c1 (stereo not drawn) | -114.8*
CSc1nc2c(cnn2-c2ccccc2)c(=O)n1N | -91.6*
Cc1ccc(C)c(NC(=O)c2cnn(-c3ccccc3)c2C)c1 | -81.4*
